# Data published in PubChem BioAssay (NCATS).
# Results filed as inconclusive are left out. Calls of active or inactive are those of the source. Unless noted, calls come from the whole dose curve.
# Legend:
# [1] = molecular target: Glucocorticoid receptor (Homo sapiens) (UniProt P04150); test: qHTS assay for small molecule agonists of glucocorticoid receptor signaling (AID 588532; active = well fitted curve in the direction sought with a large enough effect in the signal ratio, with a control signal flat; the % refers to the signal ratio;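 note: 100% = dexamethasone at 0.1 µM and 0% = DMSO only wells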); conditions: HeLa MMTV-bla, beta-lactamase ratio, agonist, 18 h; stronger effect = higher value; percent of dexamethasone control, DMSO zero
# Chain of Glucocorticoid receptor (Homo sapiens) (P04150 whole entry, looked up): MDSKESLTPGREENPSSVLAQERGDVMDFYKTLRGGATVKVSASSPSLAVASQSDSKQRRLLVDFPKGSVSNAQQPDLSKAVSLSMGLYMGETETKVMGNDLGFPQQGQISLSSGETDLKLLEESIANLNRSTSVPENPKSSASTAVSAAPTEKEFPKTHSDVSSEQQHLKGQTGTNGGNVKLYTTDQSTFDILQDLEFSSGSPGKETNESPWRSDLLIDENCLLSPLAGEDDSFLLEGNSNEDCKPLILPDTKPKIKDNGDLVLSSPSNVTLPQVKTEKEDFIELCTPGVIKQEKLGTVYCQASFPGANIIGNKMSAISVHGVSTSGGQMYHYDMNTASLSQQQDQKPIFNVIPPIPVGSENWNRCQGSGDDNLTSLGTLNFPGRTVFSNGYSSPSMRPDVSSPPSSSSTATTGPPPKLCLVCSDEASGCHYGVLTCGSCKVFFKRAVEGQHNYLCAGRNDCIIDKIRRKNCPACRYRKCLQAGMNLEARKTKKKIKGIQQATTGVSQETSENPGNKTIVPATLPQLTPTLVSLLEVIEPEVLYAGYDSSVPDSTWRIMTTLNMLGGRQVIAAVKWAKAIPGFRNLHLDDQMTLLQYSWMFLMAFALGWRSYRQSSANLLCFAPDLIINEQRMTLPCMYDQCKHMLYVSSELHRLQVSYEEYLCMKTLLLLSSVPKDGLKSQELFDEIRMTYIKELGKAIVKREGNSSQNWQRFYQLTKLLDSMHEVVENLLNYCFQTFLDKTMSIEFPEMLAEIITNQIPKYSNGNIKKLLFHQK
# Summary of the method: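 MMTV-bla HeLa beta-lactamase reporter cells in 1% charcoal/dextran FBS medium, compounds up to 92 uM for 18 h at 37 C, CCF4 readout; normalized to 0.1 uM dexamethasone (100%), EC50 and efficacy from Hill fits.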
# [2] = molecular target: Vitamin D3 receptor (Homo sapiens) (UniProt P11473); test: qHTS assay for small molecule agonists of vitamin D receptor signaling (AID 588543); conditions: HEK293T VDR-UAS-bla, beta-lactamase ratio, 16 h; series mostly up to 76.8 µM;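 note: 0% = DMSO basal and 100% = reference agonist control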
# Chain of Vitamin D3 receptor (Homo sapiens) (P11473 whole entry, looked up): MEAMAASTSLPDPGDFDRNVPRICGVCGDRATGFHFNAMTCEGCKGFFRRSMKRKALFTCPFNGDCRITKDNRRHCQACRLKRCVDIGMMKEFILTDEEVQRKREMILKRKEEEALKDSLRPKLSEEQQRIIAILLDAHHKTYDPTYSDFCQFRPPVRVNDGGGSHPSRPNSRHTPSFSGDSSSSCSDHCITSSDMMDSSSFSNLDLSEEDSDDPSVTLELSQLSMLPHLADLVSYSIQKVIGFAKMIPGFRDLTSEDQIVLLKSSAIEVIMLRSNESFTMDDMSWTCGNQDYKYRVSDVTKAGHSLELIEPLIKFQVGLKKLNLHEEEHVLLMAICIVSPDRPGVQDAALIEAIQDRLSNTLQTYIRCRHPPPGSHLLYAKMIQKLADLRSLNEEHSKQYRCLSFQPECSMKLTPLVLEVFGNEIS
# Summary of the method: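 GeneBLAzer VDR-UAS-bla HEK293T cells in 2% charcoal-stripped FBS medium were dosed with compound titrations for 16 h at 37 °C; CCF4 β-lactamase readout (405 nm ex, 460/530 nm em). EC50 and efficacy from Hill fits, normalized to 50 nM calcitriol (100%) and DMSO (0%).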
# [3] = molecular target: Tumor necrosis factor (Homo sapiens) (UniProt P01375); test: qHTS assay to identify small molecules that stimulate Tumor Necrosis Factor-alpha (TNF-alpha) secretion (AID 651757; active = well fitted curve in the direction sought with a large enough effect in the signal ratio; the % refers to the signal ratio; note: 0% is about no effect); conditions: Human cells, HTRF 665/615 ratio; series mostly up to 92.2 µM
# Chain of Tumor necrosis factor (Homo sapiens) (P01375 whole entry, looked up): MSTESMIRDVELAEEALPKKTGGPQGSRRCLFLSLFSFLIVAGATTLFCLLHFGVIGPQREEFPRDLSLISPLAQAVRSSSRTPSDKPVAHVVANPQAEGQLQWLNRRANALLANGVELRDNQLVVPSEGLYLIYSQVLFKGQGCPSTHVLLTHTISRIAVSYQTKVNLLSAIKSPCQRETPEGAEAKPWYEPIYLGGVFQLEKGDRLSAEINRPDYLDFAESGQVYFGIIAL
# Summary of the method: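 Human monocytic THP-1 cells are plated, treated with compound and held at 37 C for 17 hrs. Labeled anti-TNF-alpha antibody mixture is then added; after 3 hr at room temperature, TR-FRET signal reports secreted TNF-alpha.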
# [4] = qHTS assay for small molecule antagonists of peroxisome proliferator-activated receptor delta signaling (AID 588535; active = well fitted inhibition curve with a large enough effect in the signal ratio, with a control signal flat, not every such curve was filed as active; the % refers to the signal ratio;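 for max response: cells co-treated with a PPAR-delta agonist as stimulator during compound exposure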); conditions: HEK293T PPARd-UAS-bla, beta-lactamase FRET ratio, 18 h; 460 nm channel
# Summary of the method: (§1)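 Fluorescence from CCF4-loaded GeneBLAzer PPAR-delta-UAS-bla HEK293T cells (2 hrs RT loading) quantified reporter inhibition after an 18 hr, 37 C compound exposure across a titration.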
# [5] = molecular target: Peroxisome proliferator-activated receptor delta (Homo sapiens) (UniProt Q03181); test: as above; conditions: HEK293T PPARd-UAS-bla, beta-lactamase FRET ratio, 18 h; series mostly up to 76.7 µM
# Chain of Peroxisome proliferator-activated receptor delta (Homo sapiens) (Q03181 whole entry, looked up): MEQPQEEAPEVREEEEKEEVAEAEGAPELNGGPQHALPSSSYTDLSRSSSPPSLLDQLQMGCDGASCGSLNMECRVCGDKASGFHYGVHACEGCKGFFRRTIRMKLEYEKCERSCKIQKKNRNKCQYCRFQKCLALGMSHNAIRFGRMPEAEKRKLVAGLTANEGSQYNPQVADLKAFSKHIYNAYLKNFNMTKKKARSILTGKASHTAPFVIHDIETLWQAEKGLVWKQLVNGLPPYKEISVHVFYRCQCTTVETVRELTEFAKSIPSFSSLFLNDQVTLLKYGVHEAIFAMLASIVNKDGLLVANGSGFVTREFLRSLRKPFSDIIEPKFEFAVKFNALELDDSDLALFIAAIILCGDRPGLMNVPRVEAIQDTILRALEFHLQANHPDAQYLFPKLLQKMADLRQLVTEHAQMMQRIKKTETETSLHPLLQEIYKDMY
# Summary of the method: as §1
# [6] = molecular target: Vitamin D3 receptor (Homo sapiens) (UniProt P11473); test: qHTS assay for small molecule antagonists of vitamin D receptor signaling (AID 588541); conditions: HEK293T VDR-UAS-bla, beta-lactamase ratio, antagonist mode; series mostly up to 76.7 µM; note: potency is the fitted concentration of half-maximal effect
# Summary of the method: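 VDR-UAS-bla HEK293T cells in 2% charcoal-stripped FBS were stimulated with 1-alpha,25-dihydroxyvitamin D3 (3 nM final) plus compound for 16 h at 37 C. The beta-lactamase CCF4 readout was normalized to 50 nM agonist and DMSO, and Hill fits gave IC50.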
# [7] = qHTS assay for small molecule agonists of retinoid X receptor alpha signaling (AID 588544); conditions: HEK293T RXRa-UAS-bla, beta-lactamase reporter, 18 h; 530 nm emission;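 for activation: 0% = DMSO basal wells and 100% = reference agonist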
# [8] = molecular target: Retinoic acid receptor RXR-alpha (Homo sapiens) (UniProt P19793); test: as above; conditions: HEK293T RXRa-UAS-bla, beta-lactamase reporter, 18 h; series mostly up to 76.7 µM
# Chain of Retinoic acid receptor RXR-alpha (Homo sapiens) (P19793 whole entry, looked up): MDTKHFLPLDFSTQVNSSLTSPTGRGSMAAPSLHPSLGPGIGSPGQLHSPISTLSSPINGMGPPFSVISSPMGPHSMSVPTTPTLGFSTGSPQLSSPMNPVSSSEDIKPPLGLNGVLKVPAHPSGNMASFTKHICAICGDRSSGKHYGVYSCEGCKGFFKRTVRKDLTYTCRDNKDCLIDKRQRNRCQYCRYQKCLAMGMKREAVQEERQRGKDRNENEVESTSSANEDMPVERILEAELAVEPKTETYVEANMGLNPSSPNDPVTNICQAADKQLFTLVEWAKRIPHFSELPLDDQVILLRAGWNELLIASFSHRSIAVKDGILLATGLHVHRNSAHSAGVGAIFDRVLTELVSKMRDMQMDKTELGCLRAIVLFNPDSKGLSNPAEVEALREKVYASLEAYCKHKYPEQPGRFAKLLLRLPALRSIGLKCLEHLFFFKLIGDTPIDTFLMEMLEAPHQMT
# [9] = qHTS assay for small molecule antagonists of retinoid X receptor alpha signaling (AID 588546; active = well fitted inhibition curve with a large enough effect in the signal ratio, with a control signal flat, not every such curve was filed as active; the % refers to the signal ratio;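 note: cells stimulated with 9-cis-retinoic acid as agonist; % is set by controls: 0 for no effect and ±100 for the full control effect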); conditions: HEK293T RXRa-UAS-bla, beta-lactamase ratio, antagonist mode; measured here: W530 green channel, cytotoxicity proxy
# Summary of the method: (§2)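 Beta-lactamase reporter inhibition, read as CCF4 fluorescence ratio (ex 405, em 460/530 nm) after 2 h at RT. HEK293T UAS-bla cells, 2500/well, were stimulated with 9-cis-RA at 500 or 100 nM final alongside test compound for 18 h at 37 C.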
# [10] = molecular target: Retinoic acid receptor RXR-alpha (Homo sapiens) (UniProt P19793); test: as above; conditions: HEK293T RXRa-UAS-bla, beta-lactamase ratio, antagonist mode
# Summary of the method: as §2
# [11] = molecular target: Thyroid hormone receptor beta (Homo sapiens) (UniProt P10828); test: qHTS assay for small molecule antagonists of thyroid hormone receptor beta signaling (AID 588547; active = well fitted inhibition curve with a large enough effect in the signal ratio, with a control signal flat, not every such curve was filed as active; the % refers to the signal ratio;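 note: cells stimulated with 0.4 nM T3 agonist during compound exposure; % is set by controls: 0 for no effect and ±100 for the full control effect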); conditions: TR-UAS-bla HEK293, beta-lactamase ratio, antagonist mode, 18 h
# Chain of Thyroid hormone receptor beta (Homo sapiens) (P10828 whole entry, looked up): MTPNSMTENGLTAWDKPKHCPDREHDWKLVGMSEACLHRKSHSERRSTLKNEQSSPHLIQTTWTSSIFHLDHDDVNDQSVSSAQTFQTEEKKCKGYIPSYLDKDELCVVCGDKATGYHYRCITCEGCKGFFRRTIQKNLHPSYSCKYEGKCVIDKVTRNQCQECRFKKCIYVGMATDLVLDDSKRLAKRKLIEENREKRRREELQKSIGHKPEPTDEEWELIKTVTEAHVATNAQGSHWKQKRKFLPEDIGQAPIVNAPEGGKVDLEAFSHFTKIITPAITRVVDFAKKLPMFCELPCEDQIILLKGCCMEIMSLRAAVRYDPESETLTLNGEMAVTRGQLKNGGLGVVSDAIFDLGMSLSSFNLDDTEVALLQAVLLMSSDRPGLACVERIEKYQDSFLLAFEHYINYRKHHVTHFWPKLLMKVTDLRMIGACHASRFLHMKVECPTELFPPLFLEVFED
# Summary of the method: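 TR-UAS-bla GripTite HEK293 cells in 2% charcoal/dextran FBS medium; compounds 0.59 nM to 92 uM with T3 at 0.4nM final, 18 h at 37 C. Beta-lactamase read by CCF4 fluorescence (460/530 nm); Hill fits gave IC50 and efficacy.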
# [12] = qHTS assay for small molecule agonists of the antioxidant response element (ARE) signaling pathway (AID 651741; active = well fitted activation curve with a large enough effect in the signal ratio; the % refers to the signal ratio; note: potency is the fitted concentration of half-maximal effect; for activation: % of control where 0% means no effect); conditions: HepG2 ARE-bla reporter, beta-lactamase FRET ratio, 16 h; series mostly up to 96 µM
# Summary of the method: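 Stably integrated ARE-beta-lactamase reporter HepG2 cells; 16 h compound incubation, 37 C; LiveBLAzer FRET substrate 2 h at room temperature; fluorescence intensity.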
# [13] = qHTS assay for small molecule activators of the nuclear factor-kappa B (NF-kB) signaling pathway (AID 651749; active = well fitted activation curve with a large enough effect in the signal ratio; the % refers to the signal ratio; note: % of control where 0% means no effect); conditions: NF-kB-bla ME-180 cells, beta-lactamase FRET ratio, 16 h; stronger effect = higher value
# Summary of the method: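 In this qHTS format, compounds acting as activators increase NF-kB-driven beta-lactamase in ME-180 cells, measured as disrupted FRET after 16 hr exposure at 37C and 5% CO2.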
# [14] = qHTS assay for small molecule activators of the human pregnane X receptor (PXR) signaling pathway (AID 720659; call rule not given here; note: 0% is about no effect); conditions: DPX-2 HepG2 CYP3A4-luciferase, 24 h; series mostly up to 92.3 µM
# [15] = molecular target: Estrogen receptor (Homo sapiens) (UniProt P03372); test: qHTS assay for small molecule antagonists of estrogen receptor alpha signaling (AID 588513; active = well fitted curve in the direction sought with a large enough effect in the signal ratio, with a control signal flat, not every such curve was filed as active; the % refers to the signal ratio; note: % is set by controls: 0 for no effect and ±100 for the full control effect); conditions: ER-alpha-UAS-bla HEK293, beta-lactamase ratio, antagonist mode; series mostly up to 76.9 µM
# Chain of Estrogen receptor (Homo sapiens) (P03372 whole entry, looked up): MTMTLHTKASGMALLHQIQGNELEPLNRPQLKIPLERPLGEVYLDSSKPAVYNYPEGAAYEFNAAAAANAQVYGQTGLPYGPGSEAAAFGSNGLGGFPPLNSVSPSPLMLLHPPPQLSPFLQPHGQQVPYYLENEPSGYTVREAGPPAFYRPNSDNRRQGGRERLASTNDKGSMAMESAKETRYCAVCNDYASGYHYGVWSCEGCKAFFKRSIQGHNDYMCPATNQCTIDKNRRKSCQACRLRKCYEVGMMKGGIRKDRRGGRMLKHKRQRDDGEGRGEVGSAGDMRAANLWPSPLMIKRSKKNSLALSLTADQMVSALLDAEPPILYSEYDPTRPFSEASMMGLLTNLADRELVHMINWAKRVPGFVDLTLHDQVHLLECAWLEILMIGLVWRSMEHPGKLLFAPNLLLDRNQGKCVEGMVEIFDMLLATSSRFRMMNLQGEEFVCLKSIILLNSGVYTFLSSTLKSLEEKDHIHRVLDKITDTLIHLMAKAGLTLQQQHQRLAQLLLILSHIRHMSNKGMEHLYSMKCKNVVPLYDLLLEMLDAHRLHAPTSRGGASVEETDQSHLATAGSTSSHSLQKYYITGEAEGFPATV
# Summary of the method: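 ER-alpha-UAS-bla GripTite HEK 293 cells in medium with 2% charcoal/dextran-treated FBS were preincubated 4 h at 37 C, dosed with compound (1:2 titration), stimulated with 0.5nM 17-beta-estradiol for 18 h, then read by CCF4 beta-lactamase fluorescence.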
# [16] = qHTS assay for small molecule activators of the p53 signaling pathway (AID 651743; active = well fitted activation curve with a large enough effect in the signal ratio, not every such curve was filed as active; the % refers to the signal ratio; note: potency is the fitted concentration of half-maximal effect; for activation: % of control where 0% means no effect); conditions: HCT-116 p53RE-bla, beta-lactamase FRET ratio, 16 h; activation: stronger effect = higher value
# Summary of the method: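 Following 16 hours of compound exposure at 37 C, HCT-116 cells bearing the p53RE-bla reporter were loaded with LiveBLAzer B/G FRET substrate for 2 hours at room temperature and fluorescence intensity was recorded.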
# [17] = molecular target: Estrogen receptor (Homo sapiens) (UniProt P03372); test: qHTS assay for small molecule agonists of estrogen receptor alpha signaling (AID 588514); conditions: ER-alpha-UAS-bla HEK293, beta-lactamase ratio, 18 h, percent of full estradiol response, vehicle zero; series mostly up to 76.8 µM;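 note: 0% = vehicle only and 100% = reference agonist; nearly all actives have a fitted effect of over 70% in size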
# Summary of the method: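 Efficacy is expressed against 20 nM 17-beta-estradiol (100%) and DMSO basal (0%); EC50 from Hill equation. Assay: beta-lactamase reporter in ER-alpha-UAS-bla HEK 293 cells, 18 h compound incubation, CCF4 detection.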
# [18] = molecular target: Glucocorticoid receptor (Homo sapiens) (UniProt P04150); test: qHTS assay for small molecule antagonists of glucocorticoid receptor signaling (AID 588533; active = well fitted inhibition curve with a large enough effect in the signal ratio, with a control signal flat, not every such curve was filed as active; the % refers to the signal ratio; note: % is set by controls: 0 for no effect and ±100 for the full control effect); conditions: HeLa MMTV-bla, GRE beta-lactamase ratio, antagonist mode, 18 h; series mostly up to 76.8 µM
# Summary of the method: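 Antagonist-mode qHTS: compound titrations added to GRE-bla HeLa cells, then dexamethasone 2 nM final; 18 h, 37 C. CCF4 FRET fluorescence normalized to dexamethasone and DMSO; IC50 from Hill fit.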
structure (smiles),measurement,setting,value
CC/C(=C(\c1ccccc1)c1ccc(OCCN(C)C)cc1)c1ccc(O)cc1,activation,[1],5.28% (inactive)
same,outcome,[2],inactive
same,outcome,[3],inactive
CCCCCC/C(C=O)=C\c1ccccc1,activation,[1],-2.77% (inactive)
same,max response,[4],24.4%
same,outcome,[5],inactive
same,Potency,[6],inactive
same,outcome,[2],inactive
same,max response,[7],3.46%
same,outcome,[8],inactive
same,max response,[9],10.6%
same,max response,[10],9.05% (inactive)
same,activity change % (negative = inhibition),[11],8.8% (inactive)
same,Potency,[12],inactive
same,activation,[13],-0.556% (inactive)
same,outcome,[3],inactive
same,outcome,[14],inactive
CN(C)c1ccc(C2(c3ccc(N(C)C)cc3)OC(=O)c3cc(N(C)C)ccc32)cc1,Potency,[15],inactive
same,max response,[4],-30.7%
same,outcome,[5],inactive
same,Potency,[6],inactive
same,max response,[9],-30.3%
same,max response,[10],32.7% (inactive)
same,activity change % (negative = inhibition),[11],12.5% (inactive)
same,Potency,[16],50.1 µM (active)
same,outcome,[14],inactive
Oc1ccc2cc(SSc3ccc4cc(O)ccc4c3)ccc2c1,Potency,[12],13.3 µM (active)
same,activation,[13],0.682% (inactive)
same,outcome,[3],inactive
C/C=C1\C(=O)C[C@H]2[C@@H]3CCC4=CC(=O)CC[C@]4(C)[C@H]3CC[C@]12C,Potency,[12],2.98 µM (active)
same,activation,[13],-4.79% (inactive)
same,outcome,[3],inactive
C=C(C)c1ccccc1,Potency,[6],inactive
same,outcome,[2],inactive
same,max response,[7],-11%
same,outcome,[8],inactive
same,max response,[9],-0.247%
same,max response,[10],-3.16% (inactive)
same,activity change % (negative = inhibition),[11],2.47% (inactive)
same,activation,[16],-1.34% (inactive)
same,activation,[13],1.11% (inactive)
same,outcome,[3],inactive
same,outcome,[14],inactive
O=C1OC(O)C(C(Cl)Cl)=C1Cl (stereo not given),activation,[1],-17.9% (inactive)
same,Potency,[6],44.7 µM (active)
same,outcome,[2],inactive
same,max response,[9],-8.4%
same,max response,[10],-25.5% (inactive)
same,Potency,[12],29.8 µM (active)
same,activation,[16],-1.76% (inactive)
same,activation,[13],-0.496% (inactive)
same,outcome,[14],inactive
CO[C@H]1/C=C/O[C@@]2(C)Oc3c(C)c(O)c4c(O)c(c5c(c4c3C2=O)NC2(CCN(CC(C)C)CC2)N=5)=NC(=O)/C(C)=C\C=C\[C@H](C)[C@H](O)[C@@H](C)[C@@H](O)[C@@H](C)[C@H](OC(C)=O)[C@@H]1C,Potency,[15],inactive
same,outcome,[17],inactive
same,activation,[1],-2.4% (inactive)
same,Potency,[18],inactive
same,Potency,[6],inactive
same,outcome,[2],inactive
same,activity change % (negative = inhibition),[11],5.09% (inactive)
same,activation,[16],-4.17% (inactive)
